Experimental data published in PubChem BioAssay (NCATS).
Records with an inconclusive call do not appear. A call without a number means that no potency is given here. The source made the active and inactive calls. Calls come from the whole dose curve; as a rule, active = well fitted curve in the direction sought with a large enough effect; inconclusive = small, poorly fitted or top-dose-only effect, or another doubt; inactive = no such curve, though single readings can be large; an effect the other way counts as inactive or inconclusive. Where a SMILES comes first, the peptide text is derived from it. The star is where a group is joined. AMC = Cc1cc(=O)oc2cc(N*)ccc12; Cbz = O=C(OCc1ccccc1)*

Tested on: not listed separately
Test: P-glycoprotein substrates identified in KB-8-5-11 adenocarcinoma cell line, qHTS therapeutic library screen (AID 1346987); note: nearly all actives have a fitted effect of over 65% in size
Settings: KB-8-5-11 (P-gp overexpressing) viability, CellTiter-Glo, 72 h; series mostly up to 44.5 µM
Method in brief: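 Human cervical adenocarcinoma KB-8-5-11 cells, selected in colchicine to over-express P-gp and assayed without it, were exposed for 72 h to titrated compounds. An ATP-based luminescent viability signal gave AC50.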

Compound	Potency
Cc1cc(O[C@@H]2O[C@H](COC(=O)CC(=O)O)[C@@H](O)[C@H](O)[C@H]2O)c(C(C)C)cc1O	inactive
CCCC(=O)Nc1cccc(NC(=O)c2ccccc2Br)c1	inactive
CC(=O)[C@@H]1C[C@H](C(C)(C)O[C@@H]2O[C@H](CO)[C@@H](O)[C@H](O)[C@H]2O)CC[C@@]2(CO)OC(=O)C[C@@H]12	inactive
N[C@@H](CCNCc1ccc(Cl)cc1)C(=O)N1CCCCC1	inactive
Cc1ccc(C)c(NC(=O)CNS(=O)(=O)c2ccc3[nH]c(=O)oc3c2)c1	inactive
Cc1c(Cc2ccc3ccccc3n2)c2cc(F)ccc2n1CC(=O)O	inactive
CC(C)(Oc1ccc(-c2nc3cc(Cl)ccc3s2)cc1)C(=O)O	inactive
C=C1C(=O)O[C@@H]2C[C@]3(C)[C@@H](CCC(C)=O)[C@@H]3C[C@H]12	inactive

Tested on: Zika virus NS2B-NS3 protease (unlinked complex)
Test: Primary screen GU Rhodamine qHTS for Zika virus inhibitors: Unlinked NS2B-NS3 protease assay (AID 1347159); note: nearly all actives have a fitted effect of over 60% in size; note: potency is the fitted concentration of half-maximal effect
Settings: Recombinant ZIKV NS2B-NS3 protease, Rhodamine110 substrate fluorescence; series mostly up to 107 µM
Method in brief: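 Percent inhibition came from the 15-min rise in Rhodamine110 fluorescence (1.5 microM substrate, ~15% conversion), normalized to no-inhibitor and no-enzyme wells and Hill-fitted. Unlinked protease, 25 nM, pH 8.0 Tris buffer; compounds up to 114 microM, 15-min preincubation.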

Compound	Potency
OC[C@H]1O[C@@H](O[C@H]2[C@H](O)[C@@H](CO)O[C@@H](OCc3ccccc3)[C@@H]2O[C@@H]2OC[C@](O)(CO)[C@H]2O)[C@H](O)[C@@H](O)[C@@H]1O	inactive
COc1cc(C(=O)OC[C@@]2(O)CO[C@@H](O[C@H]3[C@H](Oc4ccc(O)cc4)O[C@H](CO)[C@@H](O)[C@@H]3O)[C@@H]2O)cc(OC)c1O	inactive
Cc1cc(C)c2nc(-c3ccccn3)cc(C(=O)Nc3ccc(S(=O)(=O)Nc4onc(C)c4C)cc3)c2c1	2 µM (active)
CC1=C2C3OC(=O)C(C)C3(O)CCC2(C)CCC1 (configuration not stated)	inactive
COc1cncc(C#Cc2ccccn2)c1	inactive
O=C1NC(=O)/C(=C/c2cccc(C(F)(F)F)c2)S1	2.51 µM (active)
c1cc(-c2cc(C3CCNCC3)[nH]n2)ccn1	inactive
C=C1CCC2[C@@](C)(C(=O)O)CCC[C@@]2(C)[C@@H]1CCc1ccoc1 (some centres not stated)	10 µM (active)
CC(=O)NC1C(OC2CCC3(C)C(CCC4(C)C3CC=C3C5CC(C)(C)CCC5(C(=O)O)C(O)CC34C)C2(C)C)OC(CO)C(O)C1O (configuration not stated)	inactive
O=C(/C=C/c1ccccc1)O[C@@H]1[C@@H](CO)O[C@@](CO)(O[C@H]2O[C@H](CO)[C@@H](O)[C@H](O)[C@H]2O)[C@H]1O	inactive
CC1=CCC[C@@H]2[C@](CCc3ccoc3)(C(=O)O)[C@H](C)CC[C@@]12C	8.91 µM (active)
C[C@@H]1O[C@@H](O[C@H]2[C@H](O[C@H]3[C@H](O[C@H]4CC[C@@]5(C)C(CC[C@]6(C)C5CC=C5[C@@H]7CC(C)(C)C[C@@H](O)[C@]7(C)CC[C@]56C)[C@@]4(C)CO)O[C@H](C(=O)O)[C@@H](O)[C@@H]3O)O[C@H](C(=O)O)[C@H](O)[C@@H]2O)[C@H](O)[C@H](O)[C@H]1O (some centres not stated)	inactive
CC(=O)O[C@@H]1[C@H](OC(C)=O)C[C@@]2(C)C(CC[C@@H](C)[C@]23Cc2c(O)cc4c(c2O3)CN([C@@H](CCC(=O)O)C(=O)O)C4=O)C1(C)C (some centres not stated)	inactive
O=C(O)CCc1ccc(NCc2cccc3c2CCCN3CCOc2ccccc2)cc1F	3.16 µM (active)
C=C[C@H]1[C@H](O[C@@H]2O[C@H](CO)[C@@H](O)[C@H](O)[C@H]2O)OC=C(C(=O)OC)[C@H]1CCO	inactive
COc1ccc(C2C(C(=O)O)C(C(=O)O)C2c2ccc(OC)cc2O[C@@H]2O[C@H](CO)[C@@H](O)[C@H](O)[C@H]2O)c(O[C@@H]2O[C@H](CO)[C@@H](O)[C@H](O)[C@H]2O)c1 (some centres not stated)	7.94 µM (active)
COc1cc(Cc2cnc(N)nc2N)c(C(C)C)cc1OC	inactive
Cc1cc(=O)oc2cc(NC(=O)[C@H](CCC(=O)O)NC(=O)[C@H](CC(C)C)NC(=O)[C@H](CC(C)C)NC(=O)OCc3ccccc3)ccc12 (Cbz-Leu-Leu-Glu-{AMC})	inactive
Cc1sc(C)c(C(=O)NC2(c3ccc(C(=O)O)cc3)CC2)c1Cc1ccc(C(F)(F)F)cc1	17.8 µM (active)
CC1OC(OC2C(OC3C(O[C@H]4CC[C@@]5(C)C(CC[C@]6(C)C5CC=C5C7CC(C)(C)CC(O)[C@]7(C)CC[C@]56C)C4(C)C)OC(C(=O)O)C(O)C3O)OCC(O)C2O)C(O)C(O)C1O (some centres not stated)	7.94 µM (active)

Compound	Potency
CC(=O)/C=C/[C@H]1[C@](C)(O)[C@@H](O)[C@H](O)C2C(C)(C)CCC[C@@]21C (some centres not stated)	inactive
C/C=C(\C)C1C(C)=CC2CCC(OS(=O)(=O)O)C(C)C2C1/C=C/C=C/C(=O)O (configuration not stated)	8.91 µM (active)
C=C(C)[C@H]1CC[C@]2(C(=O)O)CC[C@]3(C)C(CCC4[C@@]5(C)CCC(=O)C(C)(C)C5CC[C@]43C)C12 (some centres not stated)	7.08 µM (active)
C=C1CCC2C(C)(C)CC(=O)CC2(C)C1CCC(C)CCO (configuration not stated)	20 µM (active)
COC(=O)[C@]1(C)CCC[C@@]2(C)C(=O)CC[C@H]3C(=O)C=C(CC[C@@H]21)C3O (some centres not stated)	inactive
CC1=CC23[C@H](C=C(C(=O)O)[C@@H]2COC(=O)[C@]3(O)CO)[C@@H]1C (some centres not stated)	inactive
C=C1CCC2C(C)(C)CC(O)CC2(C)C1CCC(C)CC(=O)O (configuration not stated)	11.2 µM (active)
CC(C)c1ccc2c(c1)C(O)CC1C(C)(CO)CCCC21C (configuration not stated)	inactive
CC(=O)OC1CCC2(C)C(CCC3(C)C2CC=C2C4CC(C)(C)CCC4(C)CCC23C)C1(C)C(=O)O (configuration not stated)	7.08 µM (active)
CSCC1OC(n2cnc3c(=O)[nH]cnc32)C(O)C1O (configuration not stated)	inactive
Cc1cc(-n2c(=O)[nH]c(=O)n(C)c2=O)ccc1Oc1ccc(SC(F)(F)F)cc1	15.8 µM (active)
Cc1cc(O[C@@H]2O[C@H](COC(=O)CC(=O)O)[C@@H](O)[C@H](O)[C@H]2O)c(C(C)C)cc1O	inactive
CCCC(=O)Nc1cccc(NC(=O)c2ccccc2Br)c1	inactive
CC(=O)[C@@H]1C[C@H](C(C)(C)O[C@@H]2O[C@H](CO)[C@@H](O)[C@H](O)[C@H]2O)CC[C@@]2(CO)OC(=O)C[C@@H]12	inactive
N[C@@H](CCNCc1ccc(Cl)cc1)C(=O)N1CCCCC1	inactive
Cc1ccc(C)c(NC(=O)CNS(=O)(=O)c2ccc3[nH]c(=O)oc3c2)c1	inactive
Cc1c(Cc2ccc3ccccc3n2)c2cc(F)ccc2n1CC(=O)O	35.5 µM (active)
CC(C)(Oc1ccc(-c2nc3cc(Cl)ccc3s2)cc1)C(=O)O	35.5 µM (active)
C=C1C(=O)O[C@@H]2C[C@]3(C)[C@@H](CCC(C)=O)[C@@H]3C[C@H]12	inactive
